Inconclusive results are not listed. A call without a number means that no potency is given here. The source made the active and inactive calls. Calls follow the shape of the dose curve; as a rule, active = well fitted inhibition curve with a large enough effect; inconclusive = small, poorly fitted or top-dose-only effect; inactive = flat fitted curve, though single readings scatter.
Tested on: Zika virus NS2B-NS3 protease
Test: Primary screen GU AMC qHTS for Zika virus inhibitors (AID 1347154); also: nearly all actives have a fitted effect of over 70% in size
Conditions: Zika NS2B-NS3 unlinked protease, AMC fluorogenic substrate; series mostly up to 54.1 µM
Outline: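 Unlinked Zika NS2B hydrophilic domain/NS3 protease domain noncovalent complex (25 nM final) in 10 mM Tris-HCl pH 8.0, 0.01% Tween 20, with AMC peptide substrate. Fluorescence (ex 340, em 450 nm) change over 15 min, room temperature; percent inhibition fitted to 4-parameter Hill equation.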

SMILES | Potency
CC(C)[C@H](CO)Nc1nc(Nc2cccc(Cl)c2)c2ncn(C(C)C)c2n1 | inactive
NC1=N[C@H]2[C@H](CS[C@H]2CCCCC(=O)O)N1 | inactive
COc1ccc2cc([S+]([O-])Cc3ncc(C)c(OC)c3C)nc2c1 | inactive
Cn1c(Nc2ccc(C(F)(F)F)cc2)nc2cc(Oc3ccnc(-c4ncc(C(F)(F)F)[nH]4)c3)ccc21 | inactive

Reference: PubChem BioAssay (NCATS)
